Among the data in PubChem BioAssay (NCI) are growth values, retold here.

Molecules are shown by their SMILES. About 83,000 compounds went through this panel and 20% of them were active in at least one assay; those are over-represented in the sample as a whole.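 Interpretation: 100, growth as untreated; towards 0, rising growth inhibition; 0, no net growth; 0 to -100, cell death. Compounds scoring below 10 were considered active.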 A number with no mark means an inactive call. Active and inactive are the calls of the source.

Common to all, as to assay: NCI-60 one-dose screen, 48 h (100 = growth as untreated, 0 = no growth, -100 = all killed)
One test has as its system SR leukemia. Particulars: 10 µM unless noted.
In another test the test system is RPMI-8226 leukemia. The settings on record: 10 µM unless noted.
The subject of a further test is OVCAR-8 ovarian. The settings on record: 10 µM unless noted.
For the next test, the system named is OVCAR-5 ovarian. Particulars: 10 µM unless noted.
The subject of the next test is OVCAR-4 ovarian. The settings on record: 10 µM.
In another test the test system is SK-OV-3 ovarian. Particulars: 10 µM unless noted.
Another test relates to IGROV1 ovarian. Particulars: 10 µM unless noted.
The next test concerns OVCAR-3 ovarian. The settings on record: 10 µM unless noted.
For another test, the system named is HS 578T breast. The settings on record: 10 µM unless noted.
Another test relates to T-47D breast. Particulars: 10 µM unless noted.
For the next test, the system named is BT-549 breast. Particulars: 10 µM unless noted.
A further test concerns MDA-MB-435 melanoma. Particulars: 10 µM unless noted.
For a further test, the system named is SW-620 colon. Particulars: 10 µM unless noted.
A further test concerns MCF7 breast. Particulars: 10 µM unless noted.
The subject of another test is HCT-116 colon. The settings on record: 10 µM unless noted.
In a further test the test system is HCC-2998 colon. The settings on record: 10 µM unless noted.
Another test concerns NCI/ADR-RES ovarian. Particulars: 10 µM unless noted.
Another test deals with KM12 colon. The settings on record: 10 µM unless noted.

As for `Brc1ccc(-c2nnc3c4[nH]ccc4ncn23)cc1`, the growth in the test on SR leukemia is 82.1%; in the test on RPMI-8226 leukemia, 84.4%; in the test on OVCAR-8 ovarian, 95.3%; with OVCAR-5 ovarian it was 113%; in the test on OVCAR-4 ovarian, 91.1%; in the test with SK-OV-3 ovarian, 93.2%. Besides, the growth in the test with IGROV1 ovarian was 69.6%; with OVCAR-3 ovarian it was 85.7%; in the test with HS 578T breast, 93.6%; in the test on T-47D breast it was 57.6%; in the test on BT-549 breast, 94.3%; in the test on MDA-MB-435 melanoma, 97.8%. Moreover, the growth was 94% with SW-620 colon, 75.8% in the test with MCF7 breast, 86.4% in the test on HCT-116 colon and 96.6% with HCC-2998 colon.

`COc1cc(-c2nc(SCCC(C)C)nc(Nc3ccccc3)c2C#N)cc(OC)c1OC`: the growth in the test on SR leukemia is 79.8%; in the test with RPMI-8226 leukemia, 92.2%; with OVCAR-8 ovarian it was 97.7%; in the test with OVCAR-5 ovarian it was 99.4%; in the test on OVCAR-4 ovarian it was 88.3%; with SK-OV-3 ovarian, 107%. Besides, the growth with IGROV1 ovarian is 100%; in the test with OVCAR-3 ovarian, 103%; in the test on HS 578T breast, -8.69% (active); in the test on NCI/ADR-RES ovarian, 95.5%; in the test with BT-549 breast, 96.4%; in the test on MDA-MB-435 melanoma it was 92.9%. For the same compound, the growth in the test on SW-620 colon is 104%; in the test with MCF7 breast it was 92.7%; in the test with HCT-116 colon, 91.7%; in the test on HCC-2998 colon, 116%; in the test on KM12 colon it was 100%.

Take `CC(C)OC(=O)Nc1cc(F)ccc1F`: the growth with SR leukemia was 96.1%; in the test on RPMI-8226 leukemia it was 103%; in the test on OVCAR-8 ovarian it was 100%; in the test with OVCAR-5 ovarian it was 93.8%; in the test with OVCAR-4 ovarian, 106%; with SK-OV-3 ovarian, 101%. Also, the growth was 93.7% in the test on IGROV1 ovarian; 110% with HS 578T breast; 102% with NCI/ADR-RES ovarian; 94.8% with T-47D breast; 111% with BT-549 breast; 99.4% in the test on MDA-MB-435 melanoma. Besides, the growth was 99.8% in the test with SW-620 colon, 97.1% in the test on MCF7 breast, 98.3% in the test on HCC-2998 colon and 103% with KM12 colon.

On to `CC1(C)S[C@@H]2[C@H](NC(=O)[C@H](C(=O)O)c3cccs3)C(=O)N2[C@H]1C(=O)O`, for which the growth with SR leukemia was 102%; with RPMI-8226 leukemia, 117%; with OVCAR-8 ovarian, 98.7%; in the test with OVCAR-5 ovarian, 100%; in the test on OVCAR-4 ovarian, 112%; in the test on SK-OV-3 ovarian it was 105%. The growth was 109% in the test with IGROV1 ovarian; 111% in the test on OVCAR-3 ovarian; 102% in the test on NCI/ADR-RES ovarian; 102% in the test with T-47D breast; 106% in the test with MDA-MB-435 melanoma; 113% in the test with SW-620 colon. The growth in the test with MCF7 breast is 110%; in the test with HCT-116 colon it was 108%; with HCC-2998 colon it was 103%; in the test on KM12 colon, 106%.

For the compound `C=C1C(=O)O[C@H]2[C@H]1CC/C(COC(=O)NCc1ccc(Cn3c(=O)sn(-c4ccc(Cl)cc4)c3=O)cc1)=C\CC[C@@]1(C)O[C@@H]21`, the growth is 72.3% in the test with SR leukemia; 4.32% (active) with RPMI-8226 leukemia; 84% in the test with OVCAR-8 ovarian; 93.2% in the test with OVCAR-5 ovarian; 54.2% in the test on OVCAR-4 ovarian; 107% in the test with SK-OV-3 ovarian. Moreover, the growth in the test with IGROV1 ovarian was 54.4%; with HS 578T breast, 106%; in the test with NCI/ADR-RES ovarian, 102%; in the test on T-47D breast it was 47.5%; in the test on MDA-MB-435 melanoma it was 82.9%; in the test on SW-620 colon, 6.67% (active). Also, the growth in the test on MCF7 breast was 33.1%; in the test on HCT-116 colon, 22.1%; with HCC-2998 colon, 107%.

As to `CC[C@]1(O)CC2CN(CCc3c([nH]c4ccccc34)[C@@](C(=O)OC)(c3cc4c(cc3OC)N(C=O)[C@H]3[C@@](O)(C(=O)OC)[C@H](OC(C)=O)[C@]5(CC)C=CCN6CC[C@]43[C@@H]65)C2)C1` (stereo partly specified), the growth is 13% in the test on SR leukemia; 18.7% with RPMI-8226 leukemia; 13.2% in the test with OVCAR-8 ovarian; 32.2% in the test on OVCAR-5 ovarian; 43% in the test on OVCAR-4 ovarian; 4.03% (active) in the test with SK-OV-3 ovarian. Moreover, the growth was 39.4% in the test on IGROV1 ovarian; -49.2% (active) with OVCAR-3 ovarian; 91% with T-47D breast; 15.7% in the test on BT-549 breast; -25.7% (active) in the test on MDA-MB-435 melanoma; 21.9% in the test on MCF7 breast. The figures for the growth with HCT-116 colon, with HCC-2998 colon and in the test with KM12 colon were 5.51% (active), 0.206% (active) and -30.7% (active), respectively.

As to `CCOC(=O)COc1c(C)cc(SSc2cc(C)c(OCC(=O)OCC)c(C)c2)cc1C`, the growth was 90.9% with SR leukemia; 90.6% in the test with RPMI-8226 leukemia; 102% in the test with OVCAR-8 ovarian; 128% in the test on OVCAR-5 ovarian; 93.1% with OVCAR-4 ovarian; 106% in the test with SK-OV-3 ovarian. In addition, the growth in the test with IGROV1 ovarian was 96.5%; in the test with HS 578T breast, 122%; in the test on NCI/ADR-RES ovarian it was 110%; with T-47D breast, 91.3%; in the test on MDA-MB-435 melanoma it was 114%; with SW-620 colon it was 99.5%. Besides, the growth in the test with MCF7 breast was 92.6%; with HCT-116 colon, 104%; with HCC-2998 colon, 112%; with KM12 colon, 72.4%.

In the case of `COc1ccc2nc3cc(Cl)ccc3c(Nc3ccc(O)c(CN4CCCC4)c3)c2c1`, the growth in the test on SR leukemia is 0.0468% (active); in the test on RPMI-8226 leukemia it was -25.2% (active); with OVCAR-8 ovarian it was -2.17% (active); in the test on OVCAR-5 ovarian, 57.4%; in the test on OVCAR-4 ovarian, -4.45% (active); with SK-OV-3 ovarian, 73.2%. Moreover, the growth in the test on IGROV1 ovarian is -26.3% (active); with OVCAR-3 ovarian, -32.1% (active); in the test with T-47D breast it was 35.8%; in the test with BT-549 breast it was 79.2%; in the test on MDA-MB-435 melanoma, -61.5% (active); with HCT-116 colon, -45% (active). The growth with KM12 colon is 19.2%.

Regarding `CCOC(=O)C(c1ccccc1)N1C(=O)c2ccccc2C1=O` (stereo unspecified), the growth was 115% with SR leukemia; 98% with RPMI-8226 leukemia; 99.7% in the test with OVCAR-8 ovarian; 99.7% with OVCAR-5 ovarian; 97.7% in the test on OVCAR-4 ovarian; 95.4% in the test on SK-OV-3 ovarian. In addition, the growth was 96.5% with IGROV1 ovarian; 92.3% in the test on HS 578T breast; 99.3% in the test with NCI/ADR-RES ovarian; 97.3% in the test on T-47D breast; 90.3% in the test on BT-549 breast; 93.1% in the test with MDA-MB-435 melanoma. In addition, the growth was 97.4% with SW-620 colon, 98.4% in the test on HCC-2998 colon and 98.8% with KM12 colon.

Consider `O=C(Nc1ccc(F)cc1)c1ccccc1`, for which the growth in the test with SR leukemia is 88.8%; in the test with RPMI-8226 leukemia, 102%; with OVCAR-8 ovarian, 105%; in the test with OVCAR-5 ovarian it was 105%; in the test on OVCAR-4 ovarian it was 100%; in the test on SK-OV-3 ovarian, 112%. Also, the growth in the test with IGROV1 ovarian was 110%; in the test on HS 578T breast, 107%; with NCI/ADR-RES ovarian it was 98.9%; in the test with T-47D breast, 104%; in the test on BT-549 breast, 84.8%; with MDA-MB-435 melanoma it was 97.3%. The growth in the test on SW-620 colon is 101%; in the test with MCF7 breast it was 96%; with HCT-116 colon it was 103%; with HCC-2998 colon it was 109%; with KM12 colon, 104%.
